# In the supplement of paper PMC8975748:
# Structures can show the parent of a compound that is named as a salt.
# Test system: Saccharomyces cerevisiae BY4741 SeMeCo community
# Experiment: z-score of subpopulation abundance vs DMSO median, subpopulation auxotrophic for HLU; higher = larger share of this subpopulation than in DMSO controls
# Details: 10 µM; 24 h; SM minimal medium; subpopulation (auxotrophy): HLU
# Method: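 Fluorescent four-plasmid SeMeCo (self-establishing metabolically cooperating S. cerevisiae BY4741 community; plasmids pH-mRuby2, pL-mWasabi, pU-eCFP, pM-TagRFP657) was grown 24 h in minimal SM medium with each Selleck FDA-approved drug at 10 µM in 384-well plates. Cells were fixed and imaged by high-content confocal microscopy. For each auxotrophic subpopulation (and the prototroph), a z-score gives the deviation from the DMSO vehicle-control population median.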
row,Compound,z-score of subpopulation abundance
1,COc1cc(C(C)=O)ccc1OCCCN1CCC(c2noc3cc(F)ccc23)CC1 [Iloperidone],-1.31
2,CN[C@@H]1[C@@H](O)[C@@H](O[C@@H]2[C@@H](O)[C@H](O[C@H]3O[C@H](CN)[C@@H](O)[C@H](O)[C@H]3O)[C@@H](N)C[C@H]2NC(=O)[C@@H](O)CN)OC[C@]1(C)O [Isepamicin Sulphate],-0.42
3,CCCCNC(=O)NS(=O)(=O)c1ccc(C)cc1 [Tolbutamide],-0.37
4,COC(=O)C1=C(C)NC(C)=C(C(=O)OCCN2CCN(C(c3ccccc3)c3ccccc3)CC2)C1c1cccc([N+](=O)[O-])c1 (stereo not given) [Manidipine 2HCl],0.54
5,CS(=O)(=O)c1ccc(C2=C(c3ccccc3)C(=O)OC2)cc1 [Rofecoxib],1.31
6,COc1cc2c(cc1OC)[C@@H]1Cc3ccc(OC)c(OC)c3CN1CC2 [Rotundine],0.67
7,Cc1cnc(NC(=O)C2=C(O)c3ccccc3S(=O)(=O)N2C)s1 [Meloxicam],-1.26
8,COc1ccc(C2CNC(=O)C2)cc1OC1CCCC1 (stereo not given) [Rolipram],-0.57
9,CC[C@H]1OC(=O)C[C@@H](O)[C@H](C)[C@@H](O[C@@H]2O[C@H](C)[C@@H](O[C@H]3C[C@@](C)(O)[C@@H](O)[C@H](C)O3)[C@H](N(C)C)[C@H]2O)[C@@H](CC=O)C[C@@H](C)C(=O)/C=C/C(C)=C/[C@@H]1CO[C@@H]1O[C@H](C)[C@@H](O)[C@@H](OC)[C@H]1OC [Tylosin],0.34
10,C[C@@H]1CC(=O)NN=C1c1ccc(NN=C(C#N)C#N)cc1 [Levosimendan],-0.67
11,CCC(=O)NS(=O)(=O)c1ccc(-c2c(-c3ccccc3)noc2C)cc1 [Parecoxib Sodium],0.91
12,CN1CCN(CC(=O)N2c3ccccc3C(=O)Nc3cccnc32)CC1 [Pirenzepine dihydrochloride],-0.21
13,COc1cc(NS(=O)(=O)c2ccc(N)cc2)ncn1 [Sulfamonomethoxine],0.33
14,N[C@@H](CCC(=O)O)C(=O)O [(S)-Glutamic acid],-0.63
15,N[C@@H](C(=O)N[C@@H]1C(=O)N2C(C(=O)O)=C(Cl)CS[C@H]12)c1ccccc1 [Cefaclor],-0.22
16,C[C@@H](O)[C@H]1C(=O)N2C(C(=O)O)=C(S[C@@H]3CN[C@H](C(=O)N(C)C)C3)[C@H](C)[C@H]12 [Meropenem Trihydrate],0.91
17,CN1CCN(CCCN2c3ccccc3Sc3ccc(Cl)cc32)CC1 [Prochlorperazine dimaleate salt],0.49
18,CC/C(=C(\c1ccccc1)c1ccc(OCCN(C)C)cc1)c1ccccc1 [Tamoxifen],0.93
19,COCCCN1CCC(NC(=O)c2cc(Cl)c(N)c3c2OCC3)CC1 [Prucalopride],-0.6
20,NC[C@@H]1O[C@H](O[C@H]2[C@@H](O)[C@H](O[C@@H]3[C@@H](O)[C@H](N)C[C@H](N)[C@H]3O[C@H]3O[C@H](CN)[C@@H](O)[C@H](O)[C@H]3N)O[C@@H]2CO)[C@H](N)[C@@H](O)[C@@H]1O [Neomycin sulfate],-0.36

row,Compound,z-score of subpopulation abundance
1,O=C(N[C@H](CO)[C@H](O)c1ccc([N+](=O)[O-])cc1)C(Cl)Cl [Chloramphenicol],-0.24
2,CN1C[C@@H]2C[C@H]1CN2c1cc2c(cc1F)c(=O)c(C(=O)O)cn2C1CC1 [Danofloxacin Mesylate],0.21
3,O=C(O)c1cc(-c2ccc(F)cc2F)ccc1O [Diflunisal],-0.75
4,Fc1ccc(C(c2ccc(F)cc2)N2CCN(C/C=C/c3ccccc3)CC2)cc1 [Flunarizine 2HCl],0.59
5,CC(C)[C@H](N)C(=O)OCC(CO)OCn1cnc2c(=O)[nH]c(N)nc21 (stereo not given in full) [Valganciclovir HCl],-0.52
6,CC1(C)S[C@@H]2[C@H](NC(=O)[C@H](N)c3ccc(O)cc3)C(=O)N2[C@H]1C(=O)O [Amoxicillin trihydrate],0.3
7,CC1(C)[C@H](C(=O)O)N2C(=O)C[C@H]2S1(=O)=O [Sulbactam sodium],0.64
8,CC[C@H](C)C(=O)O[C@H]1C[C@@H](C)C=C2C=C[C@H](C)[C@H](CC[C@@H]3C[C@@H](O)CC(=O)O3)[C@H]21 [Lovastatin],0.37
9,O=C(c1ccccc1)c1ccc2n1CCC2C(=O)O (stereo not given) [Ketorolac],-0.97
10,OC(CCN1CCCCC1)(c1ccccc1)C1CCCCC1 (stereo not given) [Trihexyphenidyl hydrochloride],-0.09
11,CN(C)CCCN1c2ccccc2Sc2ccc(Cl)cc21 [Chlorpromazine HCl],-0.85
12,"CCC(=O)Oc1ccc2c(c1)CCC1C2CCC2(C)C(OC(=O)CC)CCC12 (stereo not drawn) [Estradiol dipropionate(17-Beta-Estradiol-3,17-Dipropionate)]",-0.61
13,CO/N=C(\C(=O)N[C@@H]1C(=O)N2C(C(=O)O)=C(Cn3ccc(=N)n3CCO)CS[C@H]12)c1csc(N)n1 [Cefoselis Sulfate],-0.33
14,CO[C@@H]1[C@@H](O[C@@H]2O[C@H](C)[C@@H](O[C@H]3C[C@@](C)(O)[C@@H](O)[C@H](C)O3)[C@H](N(C)C)[C@H]2O)[C@@H](CC=O)C[C@@H](C)[C@@H](O[C@H]2CC[C@H](N(C)C)[C@@H](C)O2)/C=C/C=C/C[C@@H](C)OC(=O)C[C@H]1OC(C)=O [Acetylspiramycin (ASPM)],1.65
15,CO/N=C(\C(=O)N[C@@H]1C(=O)N2C(C(=O)O)=C(CSC(=O)c3ccco3)CS[C@H]12)c1csc(N)n1 [Ceftiofur],-0.05
16,C[C@H](NCc1ccc(OCc2cccc(F)c2)cc1)C(N)=O [Safinamide Mesylate],0.4
17,CN(C/C=C/C#CC(C)(C)C)Cc1cccc2ccccc12 [Terbinafine HCl],-0.09
18,O=c1[nH]c2ccccc2n1CCN1CCN(c2cccc(C(F)(F)F)c2)CC1 [Flibanserin],-0.49
19,COc1cc(O)c(C(=O)Nc2nc(C(=O)NCCN(C(C)C)C(C)C)cs2)cc1OC [Acotiamide],1.61
20,c1ccc(-c2ccc(C(c3ccccc3)n3ccnc3)cc2)cc1 (stereo not given) [Bifonazole],0.9
